From PubChem BioAssay (EPA / NIEHS)
Several values for one entry are separate records, joined by “and”; a condition that tells them apart may be missing. Equal entries are not always repeated. Activity calls are given as the source filed them. The calls were made as follows: active = hit-call score of the fitted dose curve at least 0.9, where 1 is the maximum; inactive = score below 0.9.

Experiment: CCTE_Shafer_MEA_dev_correlation_coefficient_mean: CCTE's Neural Network Formation Assay for Mean Correlation Coefficient, Shafer Lab (AID 2284093);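 as to AC50: well mean pairwise spike train correlation integrated as AUC over recording days 5 to 12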
Procedure: CCTE_Shafer_MEA_dev assay is conducted using Axion Biosystems 48 well microelectrode array (MEA) plates and Maestro recording system. Each well of the MEA plate contains a grid of 16 microelectrodes embedded in the culture surface. Electrically active cells, such as neurons, can be cultured over the electrodes, and electrical activity in these cells can be recorded extracellularly. The spontaneous firing of neurons is captured from each electrode on a microsecond timescale providing both temporally and spatially precise data. […] The CCTE_Shafer_MEA_dev assay uses primary cultures of rat cortical neurons. Recordings are made on days post-plating 5, 7, 9 and 12. As these cultures mature over time, neural networks develop functional activity and form cohesive networks in which electrical activity can be highly coordinated. CCTE_Shafer_MEA_dev_correlation_coefficient_mean is 1 of 19 assay components of the CCTE_Shafer_MEA_dev assay. It measures the correlation coefficent of spikes (action potential firings) between every pair of electrodes in a well during a recording in a microelectrode array (MEA) using Axion Biosystems Maestro 768 channel amplifier with the AxIS adaptive spike detector. The pairwise correlations are averaged across active electrodes to report a well-mean value. To collapse across multiple recordings made on days post-plating 5, 7, 9 and 12, the trapezoidal area-under-the-curve of the component is calculated.Data from the assay component CCTE_Shafer_MEA_dev_correlation_coefficient_mean was analyzed into 1 assay endpoint. This assay endpoint, CCTE_Shafer_MEA_dev_correlation_coefficient_mean, was analyzed in the negative analysis fitting direction relative to DMSO as the negative control and baseline of activity. Using a type of functional reporter, gain or loss-of-signal activity can be used to understand electrical activity.
On the day prior to culture, each well was coated thoroughly with 150 uL of 0.05% polyethyleneimine (PEI, Sigma Cat P3143) in 50 mM HEPES (Sigma Cat H7523) at a pH of 8. The plate was incubated at 37C for one hour. PEI was rinsed out with 500 uL of sterile water three times. Plates were stored at 4C until the day of culture. This culture was plated at a seeding density of 1.5 x 10^5 cells/well on a 48-well MEA plate, prepared as described above. Cells were administered via a 25 uL media/laminin ([…]; Sigma Cat L2020-1MG) drop directly onto the microelectrode array, as adding the cells with the laminin results in better attachment than pre-coating with laminin. After 2 hours, an additional 475 uL of cortical media was added and the cells returned to the incubator. Exposure starts at day 0 of plating and is continued over twelve days of network development until the experiment is terminated. Cells are fed with fresh medium on DIV 5 and 9, following the recordings on those days. The entire volume of media in the well is exchanged and any vehicle or compound treatment is renewed. Complete details are found in OP-NHEERL/ISTD/SBB/TJS/2015-03-r0 (available on request, email shafer.tim@epa.gov). Measurement of the electrical activity is non-invasive, and recordings can be made from the same plate over multiple different days of the culture. In cortical neurons, this allows for the measurement of extracellular action potentials over the period during which networks form in the MEA plate.

Row | SMILES | outcome | AC50
1 | O=C(O)c1ccccc1 | inactive | –
2 | CC(C)(c1ccc(O)cc1)c1ccc(O)cc1 | inactive | –
3 | CSC(=O)c1cccc2nnsc12 | inactive | –
4 | OB(O)O | inactive | –
5 | CCCCOCCOCCOCc1cc2c(cc1CCC)OCO2 | inactive | –
6 | CCCN(CCC)C(=O)SCC | inactive | –
7 | S=C([S-])NCCNC(=S)[S-].[Mn+2] | inactive | –
8 | CCCCC(CC)CN1C(=O)C2C3C=CC(C3)C2C1=O (stereo not given) | inactive | –
9 | Cc1nn(C)c(Oc2ccccc2)c1C=NOCc1ccc(C(=O)OC(C)(C)C)cc1 | – | 2.29 nM (active)
10 | COCCO | inactive | –
11 | S=C(S)NCCNC(=S)S.[Mn+2].[S-]C([S-])=NCCN=C([S-])[S-].[Zn+2] | inactive | –
12 | C#CCOC(=O)[C@@H](C)Oc1ccc(Oc2ncc(Cl)cc2F)cc1 | inactive | –
13 | CCN(CC)C(=O)c1cccc(C)c1 | inactive | –
14 | CC1(C)C(C=C(Cl)Cl)C1C(=O)OCc1cccc(Oc2ccccc2)c1 (stereo not given) | – | 15 µM (active) and 5.33 µM (active)
15 | Oc1ccc(C(c2ccc(O)cc2)C(Cl)(Cl)Cl)cc1 | inactive | –
